Experiment in all cases: NCI-60 one-dose screen, 48 h (100 = growth as untreated, 0 = no growth, -100 = all killed)
For assay [1], the system named is T-47D breast. To be noted: 10 µM unless noted.
Assay [2] deals with BT-549 breast. The settings on record: 10 µM unless noted.
The subject of assay [3] is MDA-MB-435 melanoma. The settings on record: 10 µM unless noted.
Assay [4] deals with SW-620 colon. To be noted: 10 µM unless noted.
The test system of assay [5] is MCF7 breast. The settings on record: 10 µM unless noted.
For assay [6], the system named is HCT-116 colon. The settings on record: 10 µM unless noted.
Assay [7] has as its system HCC-2998 colon. To be noted: 10 µM.
The subject of assay [8] is KM12 colon. To be noted: 10 µM unless noted.

About 83,000 compounds went through this panel and 20% of them were active in at least one assay; those are over-represented in the sample as a whole.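 The test compound was applied at a single concentration to cells in 96-well plates for 48 hours, and percent growth was recorded.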 A number with no mark means an inactive call. Calls of active or inactive are those of the source. Rule for the calls: active = growth percent below 10; inactive = the rest.

Turning to `COc1cc(OC)c(/C=C/S(=O)(=O)Cc2ccc(OC)c(NCC(=O)O)c2)c(OC)c1`, the growth in assay [1] was 52.7%; in assay [2], 6.04% (active); in assay [3] it was -30.5% (active); in assay [4], 24.5%; in assay [5] it was 13.1%; in assay [6], 6.42% (active). Also, the growth in assay [7] is 5.81% (active); in assay [8], 5.06% (active).
Consider `COc1ccc(Cc2cc(-c3ccccc3C)n[nH]c2=O)cc1`, for which the growth in assay [1] is 94.4%; in assay [2], 132%; in assay [3] it was 117%; in assay [4], 103%; in assay [5], 95.4%; in assay [6], 98%. Also, the growth was 110% in assay [7] and 97.9% in assay [8].
Consider `COc1cc2c(Nc3ccc(Br)cc3F)ncnc2cc1OCC1CCN(C)CC1`, for which the growth was -22.9% (active) in assay [1]; 42.9% in assay [2]; -42.8% (active) in assay [3]; 31.8% in assay [4]; 31.3% in assay [5]; 24.3% in assay [6]. In addition, the growth was 19.3% in assay [7] and 38.1% in assay [8].
As for `O=C(Nc1ccc(N=Nc2ccccc2)cc1)c1cccc2ccccc12`, the growth in assay [1] was 66.3%; in assay [2], 53.5%; in assay [3], -17.2% (active); in assay [4] it was 40%; in assay [5] it was 42%; in assay [6] it was 36.1%. The results for the growth in assay [7] and in assay [8] were 78.5% and 47.7%, respectively.
Take `COc1ccc(-n2c(=O)c3ccccc3n(Cc3ccc(C(=O)NO)cc3)c2=O)cc1`: the growth is 5.48% (active) in assay [1]; 36.2% in assay [2]; -84.2% (active) in assay [3]; -27.3% (active) in assay [4]; 25.9% in assay [5]; -19.9% (active) in assay [6]. In addition, the figures for the growth in assay [7] and in assay [8] were 34% and -32.9% (active), respectively.
With `CCS(=O)(=O)N1CCN(c2ccc(Nc3ncc(C(N)=O)c(NC4CC4)n3)cc2)CC1`, the growth in assay [1] was 99.1%; in assay [2], 67%; in assay [3], 68.7%; in assay [4], 60.1%; in assay [5], 68.5%; in assay [6] it was 49.2%. Further, the results for the growth in assay [7] and in assay [8] were 98.3% and 24.5%, respectively.
Consider `CCN1CCN(Cc2ccc(Cc3ncc(F)c(-c4cc(F)c5nc(C)n(C(C)C)c5c4)n3)nc2)CC1`, for which the growth was 65.2% in assay [1]; 61% in assay [2]; 45.9% in assay [3]; -5.5% (active) in assay [4]; 25.1% in assay [5]; 5.58% (active) in assay [6]. Besides, the growth in assay [7] was 54.7%; in assay [8], 28%.
For the molecule `CC(=O)OCCC/C(=C\c1ccc2ccccc2c1)[N+](=O)[O-]`, the growth in assay [1] was -50.9% (active); in assay [2], -25.6% (active); in assay [3], -41.6% (active); in assay [4], -71.6% (active); in assay [5], -85.2% (active); in assay [6] it was -100% (active). Also, the growth is -92.7% (active) in assay [7] and -86.7% (active) in assay [8].
With `COc1cnc2c(c1)C(=O)c1c-2n(CCCNC2=NCCS2)c(=O)c2cc(Cl)ccc12`, the growth in assay [1] was 32.9%; in assay [2] it was 41.6%; in assay [3], 7.73% (active); in assay [4] it was -79.3% (active); in assay [5], -74.9% (active); in assay [6], -87.8% (active). In addition, the values for the growth in assay [7] and in assay [8] were -35.6% (active) and -63.2% (active), respectively.
Take `COc1cc(Nc2ncc3c(n2)-c2ccc(Cl)cc2C(c2c(F)cccc2OC)=NC3)ccc1C(=O)O`: the growth in assay [1] was 79.6%; in assay [2], 62.8%; in assay [3], 85.9%; in assay [4], 54.7%; in assay [5] it was 42.5%; in assay [6], 45.3%. Also, the growth in assay [7] was 87.5%; in assay [8], 28.3%.
With `COC(=O)[C@]12CC[C@@H](C)[C@H](C)[C@@H]1C1=CC[C@@H]3[C@@]4(C)C(c5cnco5)=C[C@@](C)(CO)C4=CC[C@@]3(C)[C@]1(C)CC2`, the growth in assay [1] was 14.7%; in assay [2] it was 56.4%; in assay [3] it was 60.5%; in assay [4] it was 50.9%; in assay [5] it was 37.1%; in assay [6], 22.6%. Moreover, the growth in assay [7] is 45.5%; in assay [8], 37.2%.
For the molecule `Cc1nn(-c2nc3ccccc3[nH]2)c2c1C(c1ccc(OCc3ccc(F)cc3)cc1)CC(=O)N2` (configuration not stated), the growth in assay [1] was 71.3%; in assay [2], 58.4%; in assay [3], 44.7%; in assay [4], 80.2%; in assay [5], 81.4%; in assay [6], 73.4%. In addition, the growth in assay [7] is 99.3%; in assay [8], 41.5%.
On to `OCCNC(=S)Nc1ccc(-c2nc(N3C[C@H]4CC[C@@H](C3)O4)c3cccn3n2)cc1`, for which the growth is -22.5% (active) in assay [1]; -8.04% (active) in assay [2]; 0.28% (active) in assay [3]; 11.6% in assay [4]; 9.19% (active) in assay [5]; 22.6% in assay [6]. The growth in assay [7] is 20.8%; in assay [8], 12%.
Consider `Cn1cnc2c(F)c(Nc3ccc(Br)cc3Cl)c(C(=O)NOCCO)cc21`, for which the growth in assay [1] is 70%; in assay [2], 78.5%; in assay [3] it was 33.3%; in assay [4], 24.2%; in assay [5], 96%; in assay [6], 17.6%. In addition, the growth in assay [7] is -10.2% (active); in assay [8] it was 28.6%.

Source of the values: PubChem BioAssay (NCI).
